Laboratory results from the supplement of paper PMC11634586.
Structures can show the parent of a compound that is named as a salt.

The compounds below were run on NCI-H1688 (assay: inhibition of cell viability relative to untreated control (fraction); higher = stronger growth inhibition, active = 0.5 or more). Conditions: 30 µM; 24 h.
Experimental: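 Natural product library (TargetMol, 640 compounds) screened on NCI-H1688 SCLC cells at 30 µM for 24 h; viability by CCK-8 absorbance at 450 nm, normalised to untreated control and expressed as inhibition rate (fraction). Compounds with >50% reduction in viability were selected as hits.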

| SMILES | inhibition of cell viability |
| --- | --- |
| COc1cc(/C=C/c2ccc(O)cc2)cc(OC)c1 [Pterostilbene] | 0.252 (inactive) |
| C[C@@H]1O[C@@H](O[C@@H]2[C@@H](O)[C@H](OCCc3ccc(O)c(O)c3)O[C@H](CO)[C@H]2OC(=O)/C=C/c2ccc(O)c(O)c2)[C@H](O)[C@H](O)[C@H]1O [Verbascoside] | 0.0855 (inactive) |
| O=c1cc(-c2ccccc2)oc2c(O)c(O)ccc12 [7,8-Dihydroxyflavone] | 0.694 (active) |
| Nc1ncnc2c1ncn2[C@@H]1O[C@H](COP(=O)(O)O)[C@@H](O)[C@H]1O [Adenosine 5'-monophosphate] | -0.0048 (inactive) |
| OC[C@H]1O[C@H](O[C@]2(CCl)O[C@H](CCl)[C@@H](O)[C@@H]2O)[C@H](O)[C@@H](O)[C@H]1Cl [Sucralose] | 0.0847 (inactive) |
| COc1cc(C(=O)O)cc(OC)c1O [Syringic acid] | 0.0408 (inactive) |
| C[C@H]1[C@H](C)CC[C@]2(C(=O)O[C@@H]3O[C@H](CO[C@@H]4O[C@H](CO)[C@@H](O[C@@H]5O[C@@H](C)[C@H](O)[C@@H](O)[C@H]5O)[C@H](O)[C@H]4O)[C@@H](O)[C@H](O)[C@H]3O)CC[C@]3(C)C(=CC[C@@H]4[C@@]5(C)C[C@@H](O)[C@H](O)[C@@](C)(CO)[C@@H]5[C@H](O)C[C@]43C)[C@H]12 [Madecassoside] | 0.808 (active) |
| O=c1c(O)c(-c2cc(O)c(O)c(O)c2)oc2cc(O)cc(O)c12 [Myricetin] | 0.0201 (inactive) |
| CC[C@H](C)C(=O)O[C@H]1C[C@@H](C)C=C2C=C[C@H](C)[C@H](CC[C@@H]3C[C@@H](O)CC(=O)O3)[C@H]21 [Lovastatin] | 0.836 (active) |
| C=C[C@](C)(O)CC[C@@H]1[C@@]2(C)CCCC(C)(C)[C@@H]2CC[C@@]1(C)O [Sclareol] | 0.318 (inactive) |
| CC(C)=CCC[C@](C)(O)[C@H]1CC[C@]2(C)[C@@H]1[C@H](O)C[C@@H]1[C@@]3(C)CC[C@H](O)C(C)(C)[C@@H]3[C@@H](O[C@@H]3O[C@H](CO)[C@@H](O)[C@H](O)[C@H]3O[C@@H]3O[C@@H](C)[C@H](O)[C@@H](O)[C@H]3O)C[C@]12C [Ginsenoside Rg2] | 0.155 (inactive) |
| C=C1CC[C@H](O)C/C1=C/C=C1\CCC[C@]2(C)[C@@H]([C@H](C)/C=C/[C@H](C)C(C)C)CC[C@@H]12 [Vitamin D2] | -0.0632 (inactive) |
| COc1cc(C2Oc3cc([C@H]4Oc5cc(O)cc(O)c5C(=O)[C@@H]4O)ccc3OC2CO)ccc1O (stereo not given in full) [Silibinin] | 0.0271 (inactive) |
| C=C1C(=O)O[C@@H]2C[C@@]3(C)CCC[C@H](C)C3=C[C@H]12 [Helenine] | 0.789 (active) |
| Cc1coc2c1C(=O)C(=O)c1c-2ccc2c(C)cccc12 [Tanshinone I] | 0.929 (active) |
| C[C@H]1[C@H](OC(=O)CCC(=O)O)O[C@@H]2O[C@@]3(C)CC[C@H]4[C@H](C)CC[C@@H]1[C@@]24OO3 [Artesunate] | 0.726 (active) |
| C[C@H](CCC(=O)O)[C@H]1CC[C@H]2[C@@H]3C(=O)C[C@@H]4CC(=O)CC[C@]4(C)[C@H]3CC(=O)[C@]12C [Dehydrocholic acid] | -0.142 (inactive) |
| O=c1cc(-c2ccccc2)oc2ccccc12 [Flavone] | 0.149 (inactive) |
| O=C(O)CCCCC1CCSS1 (stereo not given) [Alphalipoic acid] | 0.0038 (inactive) |
| C[C@H](CC[C@@H](O[C@@H]1O[C@H](CO[C@@H]2O[C@H](CO)[C@@H](O)[C@H](O)[C@H]2O)[C@@H](O)[C@H](O)[C@H]1O[C@@H]1O[C@H](CO)[C@@H](O)[C@H](O)[C@H]1O)C(C)(C)O)[C@H]1CC[C@@]2(C)[C@@H]3CC=C4[C@@H](CC[C@H](O[C@@H]5O[C@H](CO[C@@H]6O[C@H](CO)[C@@H](O)[C@H](O)[C@H]6O)[C@@H](O)[C@H](O)[C@H]5O)C4(C)C)[C@]3(C)[C@H](O)C[C@]12C [Mogroside V] | 0.121 (inactive) |

| SMILES | inhibition of cell viability |
| --- | --- |
| OC[C@H]1OC(O)[C@@H](O)[C@@H](O)[C@@H]1O (stereo not given in full) [Mannose] | 0.0629 (inactive) |
| COc1ccc(C2CC(=O)c3c(O)cc(OC4OC(COC5OC(C)C(O)C(O)C5O)C(O)C(O)C4O)cc3O2)cc1OC (stereo not given) [Methyl hesperidin] | 0.00735 (inactive) |
| COc1ccc(C(C)=O)c(O)c1 [Paeonol] | 0.0334 (inactive) |
| Oc1cc(O)c2c(c1)O[C@H](c1ccc(O)c(O)c1)[C@@H](O)C2 [(+)-Catechin Hydrate] | 0.159 (inactive) |
| Cc1cc(O)cc(O[C@@H]2O[C@H](CO)[C@@H](O)[C@H](O)[C@H]2O)c1 [Orcinol glucoside] | 0.0244 (inactive) |
| CC12CCC(CC1=O)C2(C)C [D-Camphor] | 0.123 (inactive) |
| COc1cc2c(cc1OC)[C@@H]1Cc3ccc(OC)c(OC)c3CN1CC2 [Tetrahydropalmatine] | 0.242 (inactive) |
| COc1cc2c(c(OC)c1OC)-c1c(cc(OC)c(OC)c1OC)CC(C)C(C)C2 (stereo not given) [Schizandrin A] | -0.0474 (inactive) |
| O=C(CCc1ccc(O)cc1)c1c(O)cc(O)cc1O[C@@H]1O[C@H](CO)[C@@H](O)[C@H](O)[C@H]1O [Phlorizin] | -0.0544 (inactive) |
| C[C@@H]1O[C@@H](O[C@H]2[C@H](O[C@H]3CC[C@@]4(C)[C@@H](CC[C@]5(C)[C@@H]4CC=C4[C@@H]6CC(C)(C)CC[C@]6(C(=O)O)CC[C@]45C)[C@]3(C)CO)OC[C@H](O)[C@@H]2O)[C@H](O)[C@H](O)[C@H]1O [Alpha-Hederin] | 0.999 (active) |
| CC12CCC(CC1=O)C2(C)C (stereo not given) [Camphor] | -0.239 (inactive) |
| Nc1ncnc2c1ncn2[C@@H]1O[C@H](COP(=O)(O)OP(=O)(O)OP(=O)(O)O)[C@@H](O)[C@H]1O [Adenosine disodium triphosphate] | 0.0565 (inactive) |
| C[N+](C)(C)CC(=O)O [Betaine hydrochloride] | -0.247 (inactive) |
| CC(=O)OCC(=O)[C@@]1(O)CC[C@H]2[C@@H]3CCC4=CC(=O)CC[C@]4(C)[C@H]3C(=O)C[C@@]21C [Cortisone acetate] | -0.148 (inactive) |
| COc1cc(C=O)ccc1OC(C)=O [Acetylvanillin] | -0.295 (inactive) |
| N[C@@H](Cc1ccc(O)c(O)c1)C(=O)O [Levodopa] | 0.167 (inactive) |
| CN[C@@H](C)[C@H]1[C@H](O)C[C@@]2(C)[C@@H]3CC[C@H]4C(C)(C)[C@@H](NC)CC[C@@]45C[C@@]35CC[C@]12C [Cyclovirobuxin D] | -0.0295 (inactive) |
| C[C@H](CCC(=O)O)[C@H]1CC[C@H]2[C@@H]3CC[C@@H]4C[C@H](O)CC[C@]4(C)[C@H]3C[C@H](O)[C@]12C [Deoxycholic acid] | -0.113 (inactive) |
| COC1=C(OC)C(=O)C(C/C=C(\C)CC/C=C(\C)CC/C=C(\C)CC/C=C(\C)CC/C=C(\C)CC/C=C(\C)CC/C=C(\C)CC/C=C(\C)CC/C=C(\C)CCC=C(C)C)=C(C)C1=O [Coenzyme Q10 (CoQ10)] | -0.0281 (inactive) |
| CC1=C(C/C=C(\C)CCC[C@H](C)CCC[C@H](C)CCCC(C)C)C(=O)c2ccccc2C1=O [Vitamin K1] | -0.199 (inactive) |
